Screens (PubChem BioAssay)
PABP1 MLLE inh: inhibitors of PABP1 MLLE–PAM2 peptide binding, primary screen, biochemical, fluorescence polarization, FITC-PAM2, GST-MLLE; AID 588489, 2011; inhibition, % at 20 µM; 0.36% of 360,000 active; in the data active means inhibition above about 35%, passing the limit was not always enough;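 further: plate controls were DMSO wells with GST-MLLE for no effect and wells lacking GST-MLLE protein for full effect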
PABP FP inh: PABP poly(A) RNA binding inhibitors, primary screen, biochemical, fluorescence polarization, uHTS; Polyadenylate-binding protein 1 (Homo sapiens), P11940; calls only at 35 µM; 1% of 290,000 active; AID 2014, 2009;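 further: calls also rest on retests at 20 µM and on dose response follow-up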
eIF4E-4G inh: eIF4E–eIF4G protein interaction inhibitors, primary screen, biochemical, uHTS, TR-FRET, eIF4GI fragment; TR-FRET eIF4E-eIF4GI(517-606) binding, 2 h; 0.37% of 220,000 active; Eukaryotic translation initiation factor 4E (Mus musculus) + Eukaryotic translation …; inhibition, % at 21.7 µM; AID 782, 2007;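 active means inhibition above about 30%, limit read from the data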;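 further: 0% = full FRET control wells and 100% = background wells lacking eIF4GI fragment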
PERK inh: block of dimerizer-induced PERK translation repression, primary screen, PERK inhibitor project, CHO PERK-DD cells, SEAP luminescence, HTS. Eukaryotic translation initiation factor 2-alpha kinase 3 (Homo sapiens), Q9NZJ5. CHO PERK-DD fusion, SEAP luminescence translation reporter. inhibition, % at 5.6 µM. 0.17% of 220,000 active. AID 1416, 2008;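 active means inhibition above the mean inhibition of all tested compounds plus 3 SD, set separately per screening campaign, cut at about 2.9% in these data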;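 further: PERK kinase domain activated by AP20187 dimerizer at 100 nM; 0% = DMSO with dimerizer and 100% = rapamycin at 8.4 µM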
eIF4H inh: human eIF4H binding inhibitors, primary screen, translation initiation inhibitor project, biochemical, uHTS, fluorescence polarization; Eukaryotic translation initiation factor 4H (Homo sapiens), Q15056; eIF4H fluorescence polarization binding assay; inhibition, % at 35 µM; 0.94% of 290,000 active; AID 2012, 2009;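 further: calls also rest on retests at 20 µM and on dose response follow-up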
* = called active by the depositor. Only some compounds are listed: those with a hit (about 1.6% of all), similar ones and a draw of the others. Unless noted, how the calls were made is not given here.

`COc1ccc2cc3cc(C(=O)NCc4cccnc4)oc3nc2c1` gave PABP1 MLLE inh -17, PABP FP inh inactive, eIF4E-4G inh 5, PERK inh -1 and eIF4H inh -5.
O=C(/C=C/c1ccco1)NCc1ccc(F)cc1 was read as PABP1 MLLE inh 3, PABP FP inh inactive, eIF4E-4G inh -4, PERK inh 0 and eIF4H inh 3.
Screening CCOC(=O)C(Cc1c[nH]c2ccc([N+](=O)[O-])cc12)(NC(C)=O)C(=O)OCC returned PABP1 MLLE inh 20.
S=C(Nc1ccc(Br)cc1Cl)Nn1cnnc1 was read as PABP1 MLLE inh 37*, PABP FP inh inactive, eIF4E-4G inh 3, PERK inh 0 and eIF4H inh -4.
O=C(O)O was read as PABP FP inh inactive, eIF4E-4G inh -3, PERK inh 0 and eIF4H inh 0.6*.
Cc1cccc(C)c1NC(=O)CSc1nc2[nH]c(=O)cc(O)c2s1 was read as PABP1 MLLE inh 18.
Screening CC(=O)c1ccc(NC(=O)CSc2nnc(-c3ccco3)c(-c3ccco3)n2)cc1 returned PABP1 MLLE inh 32, PABP FP inh inactive, eIF4E-4G inh 12, PERK inh 0 and eIF4H inh 100.
Screening Cc1ccc(-n2c(-c3nn(C)cc3Cl)n[nH]c2=S)cc1 returned PABP1 MLLE inh -5, PABP FP inh inactive, eIF4E-4G inh 13, PERK inh 1 and eIF4H inh -1.
For CCC(NC(=O)Cc1c(C)c2cc3c(cc2oc1=O)OC(C)(C)CC3)C(=O)O (centres undefined) the results were PABP1 MLLE inh 3, PABP FP inh inactive and eIF4H inh -4.
Screening CN(Cc1ccon1)C(=O)CC1C(=O)NCCN1Cc1ccc(Cl)c(F)c1 (centres undefined) returned PABP1 MLLE inh 6, PABP FP inh inactive and eIF4H inh -9.
`CCC(C)c1ccc(NC(=O)COc2c(F)c(F)c(C(F)(F)F)c(F)c2F)cc1` (centres undefined) gave PABP1 MLLE inh -7, PABP FP inh active, eIF4E-4G inh 2, PERK inh 1 and eIF4H inh active.
For CC(C)NCC(=O)Nc1c2c(nc3ccccc13)CCC2 the results were PABP1 MLLE inh 3, PABP FP inh inactive, eIF4E-4G inh 31*, PERK inh 0 and eIF4H inh 16.
For CNC(=S)NNC(=O)c1noc(C)c1C(=O)N1CCN(C(c2ccccc2)c2ccccc2)CC1 the results were PABP1 MLLE inh -82, PABP FP inh inactive, eIF4E-4G inh -2, PERK inh 0 and eIF4H inh -2.
O=c1c2c3nc4ccccc4nc3n(/N=C/c3ccco3)c2ncn1CCC1=CCCCC1 was read as PABP1 MLLE inh 7, PABP FP inh inactive and eIF4H inh 65*.
Screening CCC(=O)N(NC1=NS(=O)(=O)c2ccccc21)S(=O)(=O)c1ccc(C)cc1 returned PABP1 MLLE inh 4, PABP FP inh inactive, eIF4E-4G inh -5, PERK inh 0 and eIF4H inh -1.
Screening CN(C)c1ccc(C(=O)N2CCN(C(=O)C3CCCO3)CC2)cc1 (centres undefined) returned PABP1 MLLE inh 5.
`COc1ccc(OC)c(N(C)S(=O)(=O)c2cc3c(cc2C)NC(=O)CO3)c1` gave PABP1 MLLE inh -10, PABP FP inh inactive and eIF4H inh -2.
COc1ccc(/C=N/n2c(-c3cccs3)n[nH]c2=S)cc1 was read as PABP1 MLLE inh -36, PABP FP inh inactive, eIF4E-4G inh 33*, PERK inh 1 and eIF4H inh 4.
Screening O=C(O)c1ccc(Cl)c(NC(=S)NC(=O)c2ccccc2[N+](=O)[O-])c1 returned PABP1 MLLE inh 47*, PABP FP inh inactive, eIF4E-4G inh 2, PERK inh 1 and eIF4H inh -1.
Screening COC(=O)CCC(C)C1CCC2C3CCC4CC(O)CCC4(C)C3CC(O)C12C (centres undefined) returned PABP1 MLLE inh -6.
For Cn1c(/C=C/c2ccccc2)nc2ccccc2c1=O the results were PABP1 MLLE inh 7, PABP FP inh inactive and eIF4H inh -5.
Screening Brc1ccc(Nc2nc3ccccc3n3nnnc23)cc1 returned PABP FP inh active, eIF4E-4G inh -5, PERK inh 0 and eIF4H inh 79*.
For CC(C)OCCCNC(=O)c1sc(=S)n(C)c1N the results were PABP1 MLLE inh 41*, PABP FP inh inactive, eIF4E-4G inh 6, PERK inh 0 and eIF4H inh -10.
For Cc1ccc(Nc2nc(=O)c3cccnc3s2)cc1 the results were PABP1 MLLE inh -1, PABP FP inh inactive, eIF4E-4G inh -3, PERK inh -1 and eIF4H inh -8.
Screening COc1ccc(Cn2c(C)nc3c(c2=O)c2nc4ccccc4nc2n3Cc2ccco2)cc1 returned PABP1 MLLE inh -33.
Cc1nc2c(c(=O)n1CCC1=CCCCC1)c1nc3ccccc3nc1n2/N=C/c1ccco1 was read as PABP1 MLLE inh 14, PABP FP inh active, PERK inh 0 and eIF4H inh 68*.
`Cc1cc(Br)cn2c(Cc3ccccc3)c(-c3ccc(C#N)cc3)nc12` gave PABP1 MLLE inh -5.
Screening Cc1cc(C)nc(N/N=C/c2ccccc2OCc2ccccc2)n1 returned PABP1 MLLE inh -7, PABP FP inh active, eIF4E-4G inh 0, PERK inh 0 and eIF4H inh 82.
Screening CCOc1ccc(CN(C)CC(=O)Nc2ccc3c(c2)CCC3)cc1OC returned PABP1 MLLE inh 1, PABP FP inh inactive, eIF4E-4G inh 2, PERK inh -1 and eIF4H inh 76*.
O=C(CCn1[nH]c(=O)c2ccccc2c1=O)NCCO was read as PABP1 MLLE inh -4, PABP FP inh inactive, eIF4E-4G inh 35*, PERK inh 0 and eIF4H inh 5.
Screening COc1ccc(Nc2nc(-c3cccs3)nc3ccccc23)cc1S(=O)(=O)N1CCOCC1 returned PABP1 MLLE inh -8.
O=c1cc(O)n(C2CCCCCC2)c(=O)[nH]1 was read as PABP1 MLLE inh -33, PABP FP inh active and eIF4H inh 56.
